From PubChem
Rows were chosen to be rich in hits. Some 7.3% of all compounds tested hit in one or more screens of this group.
VACV mCherry inh = inhibitors of vaccinia virus infection (mCherry reporter signal) | Vaccinia virus mCherry reporter infection, fluorescence | Potency, µM (highest dose often 36.5 µM), without a hit: top-dose activity change, negative = inhibition, hits mostly inhibitors | 310,000 compounds, 0.63% hits | AID 720579; calls by dose curve; tested in A549 cells; further: potency means the concentration at half of the fitted maximal effect; nearly all actives have a fitted effect of over 35% in size
HCV inh = blocks hepatitis C virus. Huh7.5.1 HCVcc-Cre infection, luciferase reporter, 44 h. 340,000 compounds, 3.4% hits. Potency, µM (titrated, usually from 41.8 µM), without a hit: at the highest dose activity change, negative = inhibition, usual class: inhibitors; active means well fitted inhibition curve with a large enough effect; inconclusive means small, poorly fitted or top-dose-only effect, or another doubt; inactive means no such curve, though single readings can be large or run the other way; further: potency means the concentration at half of the fitted maximal effect
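Whole-lifecycle infectious HCVcc-Cre system; cells 1,000/well, compound then virus (~0.5 moi) added 4 h after plating, 44 h culture. Luciferase read 15 sec following 15 min substrate incubation, room temp.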
Vaccinia Venus = inhibitors of vaccinia virus (Venus reporter); Potency, µM (titrated, usually from 36.5 µM), inactives show top-dose activity change, negative = inhibition, usual class: inhibitors; 330,000 compounds, 0.46% hits; AID 720580; Vaccinia virus Venus reporter expression, fluorescence; calls by dose curve; tested in A549 cells; further: potency means the concentration at half of the fitted maximal effect; nearly all actives have a fitted effect of over 30% in size
FMDV antiviral = foot and mouth disease virus antiviral activity | FMDV antiviral cell-based qHTS | Potency, µM (top dose mostly 57.9 µM), inactives show top-dose activity change, negative = inhibition, most hits filed as inhibitors | 410,000 compounds, 1.2% hits | AID 1159524; calls by dose curve; tested in HEK293T cells; further: read-out not given here; potency means the concentration at half of the fitted maximal effect; nearly all actives have a fitted effect of over 45% in size
HCMV antiviral = human cytomegalovirus inhibition. HFF cells, HCMV-luciferase reporter, 72 h; stronger effect = lower value. activity change, negative = inhibition, % at 57.5 µM. 410,000 compounds, 4.5% hits. AID 1259415; in the data active means activity change below about -60%; inconclusive means no clear call, values can overlap the other calls; inactive means above about -39%
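After 16 h attachment at 37C, HFF cells received test compound and HCMV-luciferase (1 PFU/cell); reporter luminescence read 72 h later, data normalized against buffer-only and known inhibitor Salinomycin.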
Numbers without * were called inactive; i = inactive; ? = inconclusive; . = not tested or not shown; [ ] = dose if it differs, or a comment. On the % scale 0 is the no-effect control and ±100 the full control effect.

SMILES	VACV mCherry inh	HCV inh	Vaccinia Venus	FMDV antiviral	HCMV antiviral
Cc1onc(-c2ccccc2)c1C(=O)Nc1ccc(Cl)c(S(=O)(=O)N2CCOCC2)c1	.	-2.5%	.	?	-102.6*
CCCCc1c(-c2ccccc2OC)ncn1Cc1ccc(-c2ccccc2)cc1	?	.	?	28.2µM*	-22.4
COc1ccccc1N1CCN(C(=O)CSc2nnnn2C2CC2)CC1	-8.6%	-2.4%	-3.4%	3.4%	4.4
N#C/C(=C\c1cccc([N+](=O)[O-])c1)c1nnc2n1CCCCC2	-13.0%	0.2%	-13.3%	-14.6%	-69.5*
COc1cc(/C=N/NC(=O)CCn2c3ccccc3c3ccccc32)ccc1O	-24.0%	7.94µM*	-23.2%	.	?
COc1ccc(-c2cc3ccc(O)c(CN4CCCC4)c3oc2=O)cc1OC	-12.2%[7.34 µM]	.	-5.2%[7.34 µM]	28.4%	25.7
CCCCc1c(-c2ccccc2OC)ncn1C1CCCC1	-12.5%	.	-13.4%	0.0%	-94.1*
COc1ccccc1NS(=O)(=O)c1cc(NC(=O)c2ccccc2C)ccc1N1CCOCC1	-17.0%	-8.3%	-15.5%	66.7%	-14.0
Cc1cc(S(=O)(=O)N2CCN(c3ccc(F)cc3)CC2)ccc1-n1cnnn1	-20.6%	-11.9%	-9.1%	-13.7%	-11.0
C=CCNc1nc(-c2ccccc2)nc(-n2ccnc2)n1	.	2.51µM*	.	-11.8%	10.8
CCn1cc(C(=O)NCc2cccc(F)c2)c(=O)c2cc(F)c(N3CCN(C(=O)c4ccco4)CC3)cc21	.	?	?	15.8µM*	-86.0*
Cn1cnc2c(=O)oc3ccc(S(=O)(=O)N4CCN(c5cccc(C(F)(F)F)c5)CC4)cc3c21	-9.5%	.	-10.8%	-8.7%	-6.2
CCN(CC)CCCNC(=O)CSc1nc(-c2ccc(OC)cc2)cc(C(F)(F)F)n1	-2.8%	.	-13.5%	0.2%	-37.3
O=C(Nc1ccccc1C(=O)OCc1cc(=O)n2c3c(sc2n1)CCCC3)c1cccc(Cl)c1	-12.3%	.	-6.7%	-5.2%	-26.4
COc1ccccc1NS(=O)(=O)c1cc(NC(=O)c2[nH]c(C)c(C(C)=O)c2C)ccc1N1CCOCC1	.	?	.	15.6%	-90.1*
O=C(c1cc(S(=O)(=O)N2CCOCC2)c(Cl)cc1Cl)N1CCCC1	-16.8%	6.8%	-10.4%	0.9%	3.9
N#CC(c1ccc(Cl)nn1)c1ccccc1Cl (configuration not stated)	.	8.5%	-9.7%	59.0%	-63.3*
COc1cc(/C=N/NC(=O)c2cccc(NC(=O)c3ccccc3)c2)ccc1O	?	14.1%	-8.3%	4.1%	-81.8*
CN1CCN(c2ccc(S(=O)(=O)N3CCCCC3)cc2NC(=O)/C=C/c2ccc(Cl)c([N+](=O)[O-])c2)CC1	-10.0%	?	-27.0%	?	-79.8*
CCOC(=O)c1ccc(NS(=O)(=O)c2c(N)n(C)c(=O)n(C)c2=O)cc1	-8.2%	10µM*	?	0.0%	?
COc1cccc(CNC(=O)Cn2c(=O)c3cccn3c3ccccc32)c1	.	-0.6%	.	-11.2%	-65.7*
CCCCNC(=O)c1cn(CC)c2cc(N3CCN(C)CC3)c(F)cc2c1=O	.	?	.	4.1%	10.1
CNC(=O)c1c(NC(=O)c2cc(=O)c3cc(C)c(C)cc3o2)sc2c1CCCC2	-11.8%	.	5.7%	-25.6%	19.1
O=C(CF)NC(NC(=S)Nc1ccccc1O)C(Cl)(Cl)Cl (configuration not stated)	.	9.1%	.	13.9%	-65.5*
CC(C)(C)NC(=O)C(c1ccc(-c2ccccc2)cc1)N(C[C@H]1CC[C@@H]([C@@H]2CC[C@H](CO)O2)O1)C(=O)c1ccc(C(C)(C)C)cc1 (some centres not stated)	-21.9%	?	?	0.0%	-100.7*
SMILES	VACV mCherry inh	HCV inh	Vaccinia Venus	FMDV antiviral	HCMV antiviral
COc1ccc(C(=O)NCC(c2cccnc2)N2CCN(c3ccccc3OC)CC2)cc1OC (configuration not stated)	-4.2%	?	-11.9%	?	13.7
CSc1ccc(CCNC(=O)CCn2c(=O)c3cccn3c3ccc(F)cc32)cc1	-2.2%	.	1.4%	-15.6%	-21.7
CC(=O)n1cc(CO)c2ccccc21	-9.3%	11.5%	0.6%	-15.0%	15.3
O=C1NCC(c2ccccc2)C1C(=O)N/N=C\c1ccc(-c2cccc(Cl)c2Cl)o1 (configuration not stated)	.	-22.9%	-23.5%	-18.4%	-9.1
CCCCNc1nc(-c2ccccc2)nc(-n2ccnc2)n1	0.6%	3.55µM*	-1.5%	1.1%	-15.9
COc1cc2c(cc1OC)CN(C(=O)c1cc(S(=O)(=O)N3CCOCC3)c(Cl)cc1Cl)CC2	-26.6%	25.1µM*	-22.2%	?	.
O=S(=O)(Nc1ccc2c3c(cccc13)CC2)c1ccccc1	-21.2%	.	-17.7%	55.6%	?
Cc1ccc(C)c(Cn2nc(-c3ccccc3)ccc2=O)c1	?	31.6µM*	-10.7%	-11.1%	-26.0
COc1ccc(CCNc2oc(COc3ccccc3Cl)nc2C#N)cc1OC	-28.5%	?	-22.5%	20µM*	19.1
Cc1ncc2c(c1CNS(=O)(=O)N(C)C)CCN(C(=O)c1ccc(F)cc1Cl)C2	-11.2%	.	-7.4%	8.9%	.
CCn1cc(C(=O)O)c(=O)c2cc(F)c(N3CCN(S(=O)(=O)c4ccc(NC(=O)OC)cc4)CC3)cc21	-10.0%	14.6%	-4.5%	-22.4%	-63.0*
CC(C)Cn1c(=O)c(C(=O)Nc2ccncc2)c(O)c2ccccc21	.	10µM*	.	-12.9%	-15.7
COc1ccccc1NC(=O)c1sc2nc(-c3ccco3)ccc2c1N	-13.1%	6.6%	-8.1%	-0.6%	.
Cc1ccccc1Cn1nnc2c(=O)[nH]c(C3CCCN(C(=O)c4ccc(C(C)(C)C)cc4)C3)nc21 (configuration not stated)	-15.1%	.	-9.8%	?	8.7
O=C1N/C(=N\N=C\c2ccccn2)SC1Cc1cccc(SC(F)F)c1 (configuration not stated)	-11.8%	?	-10.4%	-16.7%	-98.7*
O=c1[nH]c(C2CCN(S(=O)(=O)c3ccc4c(c3)OCCO4)CC2)nc2c1nnn2Cc1ccccc1F	.	18.6%	.	0.0%	14.7
CCN(CCCNC(=O)CSc1cc(=O)n(CC)c2ccccc12)c1cccc(C)c1	-15.5%	.	-12.2%	?	17.2
NS(=O)(=O)c1ccc(NC(=S)Nc2ccn(Cc3cccc4ccccc34)n2)cc1	-25.9%	10µM*	-30.0%	?	-79.3*
Cc1ccc2nc(C3CCCCC3)c(Cc3ccccc3C(F)(F)F)n2c1	i	.	-19.8%	-24.3%	-69.8*
NC(=O)c1c(NC(=O)c2noc3c2CCCC3)sc2c1CCCC2	i[7.34 µM]	.	-16.2%[7.34 µM]	23.1%	79.9
Cn1nnc2c(N3CCN(c4ccccc4Cl)CC3)ncnc21	-17.3%	.	-15.3%	1.6%	-31.9
CCn1cc(C(=O)NCc2cccnc2)c(=O)c2cc(F)c(N3CCN(C(=O)c4ccco4)CC3)cc21	.	?	-29.7%	?	-36.9
COc1cc(C2CC(=O)N(Cc3ccc(F)cc3)c3ccccc3S2)cc(OC)c1OC (configuration not stated)	-27.4%	.	-23.4%	14.1µM*	-82.2*
CN(C)S(=O)(=O)c1ccc(N2CCCC2)c(C(=O)NCC2CCCCC2)c1	i	8.91µM*	-17.4%	-14.0%	-38.7
CCCCn1c(=O)c(C(=O)Nc2ccccc2S(N)(=O)=O)c(O)c2ccccc21	.	?	.	-11.2%	?
O=C(CCC1CCCC1)Nc1cc(Cl)ccc1N1CCOCC1	.	-6.0%	.	-17.3%	?
